# In PubChem BioAssay (NCI):
# About 79,000 compounds went through this panel and 15% of them were active in at least one assay; those are over-represented in the sample as a whole. Values without a mark were called inactive. The source made the active and inactive calls. Cut-off read from the data, not from the text of the source: active = growth inhibition above about 70%; inactive = the rest.
# What was measured:
# [1] = NCI Yeast Anticancer Drug Screen. Data for the wt1 strain (AID 149);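 note: 0% = growth of vehicle-treated wt1 cultures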; conditions: S. cerevisiae wt1 strain (SPY 50644) growth inhibition, hits give high values
# Outline: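 Vehicle-normalised growth inhibition; strain wt1; compound exposure.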
# [2] = NCI Yeast Anticancer Drug Screen. Data for the rad50EPP+ strain (AID 151);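 note: 0% = growth of vehicle-treated control cultures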; conditions: S. cerevisiae rad50 mutant strain, hits give high values
# Outline: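 One strain with a rad50 alteration (rad50EPP+) was compound-treated, its growth then compared to that of vehicle controls.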
# [3] = NCI Yeast Anticancer Drug Screen. Data for the mgt1 strain (AID 153); conditions: S. cerevisiae mgt1 mutant growth inhibition, hits give high values
# Outline: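 After exposure of the mgt1 yeast mutant to compound, growth was measured and reported as inhibition compared with vehicle controls.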
# [4] = NCI Yeast Anticancer Drug Screen. Data for the rad50 strain (AID 155);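 note: 0% = growth of vehicle-only cultures of the same strain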; conditions: S. cerevisiae rad50 strain growth inhibition, hits give high values
# Outline: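 A DNA repair-deficient yeast mutant serves as the test organism; compound-induced growth inhibition is calculated against vehicle-treated cells.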
# [5] = NCI Yeast Anticancer Drug Screen. Data for the mec2-1 strain (AID 157); conditions: S. cerevisiae mec2-1 strain, hits give high values
# Outline: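 Test agents were screened against the mec2-1 yeast strain, with defined DNA repair or cell cycle alteration. Growth was scored as inhibition against vehicle-only controls.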
# [6] = NCI Yeast Anticancer Drug Screen. Data for the rad14 strain (AID 159);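 note: 0% = growth of vehicle-treated control cultures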; conditions: S. cerevisiae rad14 strain growth inhibition, hits give high values
# Outline: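 Vehicle-treated cultures served as the baseline for growth inhibition of a DNA repair-mutant yeast strain exposed to each compound.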
# [7] = NCI Yeast Anticancer Drug Screen. Data for the sgs1 mgt1 strain (AID 161);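 note: 0% = growth of cultures given vehicle only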; conditions: S. cerevisiae sgs1 mgt1 strain, hits give high values
# Outline: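 Read-out: growth inhibition vs vehicle controls. Cells: mutant yeast strain deficient in DNA damage repair.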
# [8] = NCI Yeast Anticancer Drug Screen. Data for the CLN2oe strain (AID 163);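 note: 0% = growth of vehicle-only control cultures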; conditions: S. cerevisiae CLN2oe strain, hits give high values
# Outline: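 Here, growth inhibition in a cell-cycle-altered yeast strain after compound exposure was quantified against vehicle control growth.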
# [9] = NCI Yeast Anticancer Drug Screen. Data for the cln2 rad14 strain (AID 165);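 note: 0% = growth equal to vehicle treated cultures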; conditions: S. cerevisiae cln2 rad14 strain, hits give high values
# Outline: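 Growth of compound-exposed yeast (cln2 rad14 genotype) measured and expressed as inhibition relative to vehicle.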
# [10] = NCI Yeast Anticancer Drug Screen. Data for the bub3 strain (AID 167); conditions: S. cerevisiae bub3 mutant strain, hits give high values
# Outline: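 Inhibition values come from growth of compound-treated mutant yeast normalised to vehicle-treated controls.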
# [11] = NCI Yeast Anticancer Drug Screen. Data for the wt2 strain (AID 169);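 note: 0% = growth of vehicle-treated yeast cultures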; conditions: S. cerevisiae wt2 strain growth inhibition, hits give high values
# Outline: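 Genetically defined yeast strains from a DNA-repair/cell-cycle panel were used. Compound-exposed yeast growth was measured, and the inhibition was calculated relative to vehicle treatment.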
# [12] = NCI Yeast Anticancer Drug Screen. Data for the mlh1 strain (AID 171);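 note: 0% = growth of vehicle-treated control cultures of the same strain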; conditions: S. cerevisiae mlh1 strain growth inhibition, hits give high values
# Outline: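 Here the genetically defined yeast mutant is grown with each compound, and the extent to which its growth falls below that of vehicle-exposed cells is reported.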
# [13] = NCI Yeast Anticancer Drug Screen. Data for the sgs1 strain (AID 173);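 note: 0% = growth of vehicle-only control cultures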; conditions: S. cerevisiae sgs1 mutant, hits give high values
# Outline: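 Relative growth inhibition, referenced to vehicle, was determined in a yeast strain with a defined alteration affecting DNA damage repair or cell cycle control after compound exposure.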
# [14] = NCI Yeast Anticancer Drug Screen. Data for the mlh1 rad18 strain (AID 175); conditions: S. cerevisiae mlh1 rad18 strain growth inhibition, hits give high values
# Outline: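 In this whole-cell yeast screen, a strain with altered DNA damage repair is challenged with compound, and its growth is measured against matched vehicle-treated controls.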
# [15] = NCI Yeast Anticancer Drug Screen. Data for the rad18 strain (AID 177); conditions: S. cerevisiae rad18 mutant growth inhibition, hits give high values
# Outline: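 Screen uses a yeast strain with a defined lesion in DNA damage repair; compound effect is read as loss of growth compared to untreated vehicle cultures.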
# [16] = NCI Yeast Anticancer Drug Screen. Data for the rad52 strain (AID 147);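 note: 0% = growth of vehicle-treated control cultures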; conditions: S. cerevisiae rad52 mutant growth inhibition, hits give high values
# Outline: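 Measured: yeast growth inhibition. System: strain with a defined DNA damage repair alteration. Reference: vehicle-treated control cultures.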
# [17] = at 5.0 µM (retest, dose inferred, filed as 0.5)
# [18] = at 50.0 µM (retest, dose inferred, filed as 5.0)
compound,measurement,setting,value
COc1cc(OC)c(CSCC(NC(=O)OCC2c3ccccc3-c3ccccc32)C(=O)O)c(OC)c1 (stereo unspecified),growth inhibition,[1]; at 1.2 µM,1%
same,growth inhibition,[1]; at 3.7 µM,9%
same,growth inhibition,[1]; at 11.0 µM,55%
same,growth inhibition,[1]; at 33.0 µM,96% (active)
same,growth inhibition,[1]; at 100.0 µM,99% (active)
same,growth inhibition,[2]; at 1.2 µM,-2%
same,growth inhibition,[2]; at 3.7 µM,-2%
same,growth inhibition,[2]; at 11.0 µM,-1%
same,growth inhibition,[2]; at 33.0 µM,0%
same,growth inhibition,[2]; at 100.0 µM,-3%
same,growth inhibition,[3]; at 1.2 µM,-2%
same,growth inhibition,[3]; at 3.7 µM,8%
same,growth inhibition,[3]; at 11.0 µM,52%
same,growth inhibition,[3]; at 33.0 µM,97% (active)
same,growth inhibition,[3]; at 100.0 µM,98% (active)
same,growth inhibition,[4]; at 1.2 µM,-6%
same,growth inhibition,[4]; at 3.7 µM,-9%
same,growth inhibition,[4]; [17],15%
same,growth inhibition,[4]; at 11.0 µM,43%
same,growth inhibition,[4]; at 33.0 µM,94% (active)
same,growth inhibition,[4]; [18],99% (active)
same,growth inhibition,[4]; at 50.0 µM,98.6% (active)
same,growth inhibition,[4]; at 100.0 µM,98% (active)
same,growth inhibition,[5]; at 1.2 µM,2%
same,growth inhibition,[5]; at 3.7 µM,11%
same,growth inhibition,[5]; [17],12%
same,growth inhibition,[5]; at 11.0 µM,55%
same,growth inhibition,[5]; at 33.0 µM,96% (active)
same,growth inhibition,[5]; [18],99% (active)
same,growth inhibition,[5]; at 50.0 µM,99.2% (active)
same,growth inhibition,[5]; at 100.0 µM,98% (active)
same,growth inhibition,[6]; at 1.2 µM,-2%
same,growth inhibition,[6]; at 3.7 µM,10%
same,growth inhibition,[6]; at 11.0 µM,68%
same,growth inhibition,[6]; at 33.0 µM,96% (active)
same,growth inhibition,[6]; at 100.0 µM,99% (active)
same,growth inhibition,[7]; [17],-4%
same,growth inhibition,[7]; [18],98% (active)
same,growth inhibition,[7]; at 50.0 µM,99% (active)
same,growth inhibition,[8]; at 1.2 µM,0%
same,growth inhibition,[8]; at 3.7 µM,13%
same,growth inhibition,[8]; at 11.0 µM,68%
same,growth inhibition,[8]; at 33.0 µM,99% (active)
same,growth inhibition,[8]; at 100.0 µM,98% (active)
same,growth inhibition,[9]; [17],52%
same,growth inhibition,[9]; [18],99% (active)
same,growth inhibition,[9]; at 50.0 µM,98.4% (active)
same,growth inhibition,[10]; at 1.2 µM,0%
same,growth inhibition,[10]; at 3.7 µM,10%
same,growth inhibition,[10]; [17],3%
same,growth inhibition,[10]; at 11.0 µM,61%
same,growth inhibition,[10]; at 33.0 µM,95% (active)
same,growth inhibition,[10]; [18],99% (active)
same,growth inhibition,[10]; at 50.0 µM,99.2% (active)
same,growth inhibition,[10]; at 100.0 µM,98% (active)
same,growth inhibition,[11]; at 1.2 µM,-1%
same,growth inhibition,[11]; at 3.7 µM,6%
same,growth inhibition,[11]; at 11.0 µM,58%
same,growth inhibition,[11]; at 33.0 µM,98% (active)
same,growth inhibition,[11]; at 100.0 µM,98% (active)
same,growth inhibition,[12]; at 1.2 µM,3%
same,growth inhibition,[12]; at 3.7 µM,9%
same,growth inhibition,[12]; at 11.0 µM,62%
same,growth inhibition,[12]; at 33.0 µM,97% (active)
same,growth inhibition,[12]; at 100.0 µM,98% (active)
same,growth inhibition,[13]; at 1.2 µM,1%
same,growth inhibition,[13]; at 3.7 µM,9%
same,growth inhibition,[13]; at 11.0 µM,45%
same,growth inhibition,[13]; at 33.0 µM,95% (active)
same,growth inhibition,[13]; at 100.0 µM,98% (active)
same,growth inhibition,[14]; [17],5%
same,growth inhibition,[14]; [18],99% (active)
same,growth inhibition,[14]; at 50.0 µM,98.4% (active)
same,growth inhibition,[15]; at 1.2 µM,0%
same,growth inhibition,[15]; at 3.7 µM,8%
same,growth inhibition,[15]; at 11.0 µM,36%
same,growth inhibition,[15]; at 33.0 µM,96% (active)
same,growth inhibition,[15]; at 100.0 µM,97% (active)
Cc1c2cc[n+](CCO)cc2c(C)c2c1[nH]c1ccc(O)cc12,growth inhibition,[16]; at 1.2 µM,25%
same,growth inhibition,[16]; at 3.7 µM,53%
same,growth inhibition,[16]; at 11.0 µM,80% (active)
same,growth inhibition,[16]; at 33.0 µM,91% (active)
same,growth inhibition,[16]; at 100.0 µM,91% (active)
same,growth inhibition,[2]; at 1.2 µM,25%
same,growth inhibition,[2]; at 3.7 µM,57%
same,growth inhibition,[2]; at 11.0 µM,59%
same,growth inhibition,[2]; at 33.0 µM,68%
same,growth inhibition,[2]; at 100.0 µM,83% (active)
same,growth inhibition,[3]; at 1.2 µM,22%
same,growth inhibition,[3]; at 3.7 µM,26%
same,growth inhibition,[3]; at 11.0 µM,28%
same,growth inhibition,[3]; at 33.0 µM,35%
same,growth inhibition,[3]; at 100.0 µM,45%
same,growth inhibition,[4]; at 1.2 µM,35%
same,growth inhibition,[4]; at 3.7 µM,68%
same,growth inhibition,[4]; [17],47%
same,growth inhibition,[4]; at 11.0 µM,89% (active)
same,growth inhibition,[4]; at 33.0 µM,94% (active)
same,growth inhibition,[4]; [18],93% (active)
same,growth inhibition,[4]; at 50.0 µM,80.5% (active)
same,growth inhibition,[4]; at 100.0 µM,95% (active)
same,growth inhibition,[5]; at 1.2 µM,22%
same,growth inhibition,[5]; at 3.7 µM,28%
same,growth inhibition,[5]; [17],15%
same,growth inhibition,[5]; at 11.0 µM,30%
same,growth inhibition,[5]; at 33.0 µM,48%
same,growth inhibition,[5]; [18],36%
same,growth inhibition,[5]; at 50.0 µM,36.7%
same,growth inhibition,[5]; at 100.0 µM,52%
same,growth inhibition,[6]; at 1.2 µM,4%
same,growth inhibition,[6]; at 3.7 µM,9%
same,growth inhibition,[6]; at 11.0 µM,3%
same,growth inhibition,[6]; at 33.0 µM,19%
same,growth inhibition,[6]; at 100.0 µM,29%
same,growth inhibition,[7]; [17],12%
same,growth inhibition,[7]; [18],35%
same,growth inhibition,[7]; at 50.0 µM,-1.6%
same,growth inhibition,[9]; [17],13%
same,growth inhibition,[9]; [18],15%
same,growth inhibition,[9]; at 50.0 µM,7.55%
same,growth inhibition,[10]; at 1.2 µM,6%
same,growth inhibition,[10]; at 3.7 µM,9%
same,growth inhibition,[10]; [17],7%
same,growth inhibition,[10]; at 11.0 µM,10%
same,growth inhibition,[10]; at 33.0 µM,24%
same,growth inhibition,[10]; [18],33%
same,growth inhibition,[10]; at 50.0 µM,1.35%
same,growth inhibition,[10]; at 100.0 µM,28%
same,growth inhibition,[11]; at 1.2 µM,-8%
same,growth inhibition,[11]; at 3.7 µM,-6%
same,growth inhibition,[11]; at 11.0 µM,-4%
same,growth inhibition,[11]; at 33.0 µM,-9%
same,growth inhibition,[11]; at 100.0 µM,-10%
same,growth inhibition,[12]; at 1.2 µM,25%
same,growth inhibition,[12]; at 3.7 µM,32%
same,growth inhibition,[12]; at 11.0 µM,41%
same,growth inhibition,[12]; at 33.0 µM,42%
same,growth inhibition,[12]; at 100.0 µM,47%
same,growth inhibition,[13]; at 1.2 µM,18%
same,growth inhibition,[13]; at 3.7 µM,19%
same,growth inhibition,[13]; at 11.0 µM,17%
same,growth inhibition,[13]; at 33.0 µM,25%
same,growth inhibition,[13]; at 100.0 µM,42%
same,growth inhibition,[14]; [17],13%
same,growth inhibition,[14]; [18],36%
same,growth inhibition,[14]; at 50.0 µM,72.6% (active)
same,growth inhibition,[15]; at 1.2 µM,20%
same,growth inhibition,[15]; at 3.7 µM,20%
same,growth inhibition,[15]; at 11.0 µM,19%
same,growth inhibition,[15]; at 33.0 µM,40%
same,growth inhibition,[15]; at 100.0 µM,49%
